Measured values reported in ChEMBL document CHEMBL4513216, “Probing the Open Global Health Chemical Diversity Library for Multistage-Active Starting Points for Next-Generation Antimalarials” (ACS Infect Dis, 2020).
Out of some 68,000 compounds screened, about 2,700 (4%) showed an effect of 50% or more. The full list was thinned out, with strong results kept by preference.

The molecules below were run on Plasmodium berghei (assay: Screen against P. berghei liver stage (PbLuc), transformed with Luciferase, at 2uM). Details: tested at 2 uM.
Format: functional, HepG2
With `Cc1cc(C2CCNCC2)nc(-c2ccsc2)n1` the INHIBITION was 24.98%. `CN(C)C1CCCN(C(=O)NCCC(=O)N2CCCCCC2)C1` (stereo not drawn) gave an INHIBITION of -17.01%. With `CCc1ccc(CN(C)Cc2nc(COc3ccccc3)no2)nc1` the INHIBITION was 64.2%. Molecule `NC(=O)N1CCCN(CC(=O)NCCc2c(F)cccc2F)CC1` has an INHIBITION of 19.12%. `O=C(C1CCN(c2cccnn2)C1)N1CCOCC1` (stereo not drawn) was tested, and the INHIBITION was 42.48%. Work on `CCCc1noc(CCC(=O)N2CCCC2c2ccncc2)n1` (stereo not drawn) yielded an INHIBITION of -33.92%. `COc1cccn(Cc2nnc(-c3cccnc3)o2)c1=O` showed an INHIBITION of -16.19%. `CC1c2ncc(Cn3cncn3)n2CCN1C(=O)Cc1cccs1` (stereo not drawn) was tested, and the INHIBITION was 28.77%. Molecule `CN(C(=O)Cc1ccc(NC(=O)NC2CCC2)cc1)c1ccccc1` has an INHIBITION of 43.21%. With `O=S(=O)(NCCn1ccc(-c2cccs2)n1)C1CC1` the INHIBITION was -49.59%. `Cc1cc(C(=O)N(C)Cc2cccs2)nc(N2CCOCC2)n1` was tested, and the INHIBITION was -3.54%. With `NC1CC(C(F)(F)F)=NC=C1c1ccc(Cl)cc1` (stereo not drawn) the INHIBITION was -19.36%. Molecule `Cc1n[nH]c(C2CN(CC(=O)NCCc3ccsc3)CCO2)n1` (stereo not drawn) has an INHIBITION of 50.74%. Molecule `Fc1ccc(CN2CCC(c3nccnc3-n3ccnc3)CC2)cc1` has an INHIBITION of 16.87%. In the case of `CCC(C)(C)n1nnnc1C(c1cccs1)N1CCc2ccccc2C1` (stereo not drawn), the INHIBITION is reported as 36.24%. For `CC(=O)N1CCC(N2CCN3C(=O)N(Cc4ccccn4)C[C@H]3C2)CC1`, the INHIBITION was 37.54%. `O=C(NC[C@H]1OC[C@@H]2CN(Cc3ccco3)CC[C@@H]21)c1cccnc1` was tested, and the INHIBITION was -36.8%. Work on `COc1cccc(CN2CCCC(c3nn(C)c4nccnc34)C2)c1` (stereo not drawn) yielded an INHIBITION of 22.81%. `COCCN1CCCC(O)(CN2CCN(c3ncccc3C)CC2)C1=O` (stereo not drawn) was tested, and the INHIBITION was 75.47%. With `O=S(=O)(NCCCn1cccn1)c1ccc2c(c1)CCC2` the INHIBITION was 42.26%. Molecule `CCn1cc(NC(=O)C2CCN(CC(=O)NC(C)(C)CC)CC2)cn1` has an INHIBITION of 7.13%. With `CCOC(=O)C1CCN(C(=O)Cn2ccc3cc(Br)ccc32)CC1` the INHIBITION was 21.14%. Work on `Cc1ncsc1C(=O)NC1CCN(Cc2ccc(C(F)(F)F)cc2)CC1` yielded an INHIBITION of 74.35%. Molecule `CC(=O)N1CCN(CCNc2ncc(Br)cc2C)CC1` has an INHIBITION of 12.43%. Work on `CN1C[C@H]2CC[C@@H](C1)N(Cc1ccccc1OCCN1CCOCC1)C2` yielded an INHIBITION of 32.1%. `c1ccc(Cc2noc(CCNC3CCOC4(CCOCC4)C3)n2)cc1` (stereo not drawn) gave an INHIBITION of -7.16%. `Cc1ccc(CN2CC[C@H]3[C@H](CO[C@H]3CN(C)C)C2)o1` was tested, and the INHIBITION was -0.69%. Work on `CCc1cc(CNCc2ccccc2N(C)C2CCN(C)CC2)on1` yielded an INHIBITION of -19.27%. `CC(Cn1ccnc1)NC(=O)N1CCN(Cc2cccnc2)CC1` (stereo not drawn) gave an INHIBITION of -36.13%. With `Cn1cc(N2C[C@@H]3CN(CC4CCOCC4)C[C@@H]3C2=O)cn1` the INHIBITION was -1.69%. For `COCCN1CCC2(CCN(C(=O)c3ccc(F)cc3)CC2)C1=O`, the INHIBITION was 4.59%. `CCN(C)C(=O)c1cccc(S(=O)(=O)NCCc2nc(C)cc(=O)[nH]2)c1` was tested, and the INHIBITION was 7.83%. `O=C1CO[C@H]2CN(S(=O)(=O)c3ccccc3)C[C@H]2N1c1ccccc1` showed an INHIBITION of 53.27%. Work on `COc1ccccc1OC1(C(=O)O)CCN(c2nccnc2C)CC1` yielded an INHIBITION of 1.34%. Molecule `O=S(=O)(N1CCOCC1)N1CCC(Oc2cnccn2)CC1` has an INHIBITION of -7.91%. `CCc1ncncc1C(=O)Nc1ccc2ccn(CCN(C)C)c2c1` showed an INHIBITION of 38.87%. With `Cc1cccc(C(=O)NC2CCN(c3cnn(C)c3)C2=O)c1C` (stereo not drawn) the INHIBITION was 13.53%. `CC(COc1ccc(F)cc1F)NC(=O)NCCN1CCOCC1` (stereo not drawn) gave an INHIBITION of -30.55%. `Cc1ccc(C(=O)N2CC3(CCCCC3)c3cc(C(=O)O)ccc32)cn1` showed an INHIBITION of -46.89%. Work on `Cc1nc(-c2ccsc2)ccc1C(=O)NC(C)CN1CCOCC1` (stereo not drawn) yielded an INHIBITION of 50.75%. With `CCn1nc(C)c(CCNC(=O)C2CCCN(C(=O)N(C)C)C2)c1C` (stereo not drawn) the INHIBITION was -17.7%. `Cc1cc(CC(=O)NCC(O)c2ccc(OC(F)F)cc2)n[nH]1` (stereo not drawn) was tested, and the INHIBITION was 17.94%. `CN(C)Cc1nnc2n1CCCN(C(=O)c1c[nH]cn1)C2` showed an INHIBITION of -51.91%. Molecule `CCc1n[nH]c(C(=O)NCCn2ccc(C)n2)c1C` has an INHIBITION of 16.87%. Molecule `CN(C)CC1CN(Cc2nc(-c3ccccn3)no2)CCO1` (stereo not drawn) has an INHIBITION of 69.11%. Molecule `CC(C)NC(=O)N1CCC[C@H]1C(=O)NCCCc1cccc(F)c1` has an INHIBITION of -22.24%. Molecule `CCNC(c1ccc(F)cc1)c1cccnc1` (stereo not drawn) has an INHIBITION of -49.8%. Molecule `CNc1cccc(C2CCN(C(C)=O)CC2)n1` has an INHIBITION of 28.4%. Work on `Cc1cc(N2CCN(c3ccc(=O)[nH]n3)CC2)nc(-c2ccncc2)n1` yielded an INHIBITION of -2.96%. Work on `CCN(CC)Cc1ccc(C(=O)N2CCN(CC(C)O)CC2)o1` (stereo not drawn) yielded an INHIBITION of 21.12%. In the case of `OC1CCCN(CCNc2ncc(Cl)cc2F)C1` (stereo not drawn), the INHIBITION is reported as -23.46%. Work on `CC(C)=CCN1C[C@@H]2CC[C@H]1CN(S(=O)(=O)c1cccnc1)C2` yielded an INHIBITION of 54.75%. Molecule `CN1CCC(N(Cc2ccncc2)Cc2nc3c(s2)CCCC3)CC1` has an INHIBITION of -1.15%. With `O=C(NCCNc1ncccn1)C1CC(=O)N(CC2CC2)C1` (stereo not drawn) the INHIBITION was 4.96%. `COCCN1CCC2(CC1)CC(N1CCOCC1)c1cc(C)ccc12` (stereo not drawn) showed an INHIBITION of -6.8%. For `CCc1cc(NCCN2CCNC2=O)n2nc(C)c(C)c2n1`, the INHIBITION was -35.07%. `Cc1cccc(N(CCC(N)=O)CC(=O)NC2CCCC2)c1` gave an INHIBITION of -22.8%. With `COc1cc(C2CC(=O)Nc3c2nc2n3CCCC2)ccc1O` (stereo not drawn) the INHIBITION was 0.1%. Work on `CN(Cc1cnn(C)c1)C(=O)C1COc2ccccc2C1` (stereo not drawn) yielded an INHIBITION of -11.77%. With `O=C(NC1CC1)c1cnc(-c2noc3cc(N4CCCCC4)ccc23)s1` the INHIBITION was 18.11%. Molecule `Cn1nc(C2CC2)c2c1NC(=O)CC2c1cc(CN2CCCC2)cs1` (stereo not drawn) has an INHIBITION of 73.26%. `CCNc1nc2cn(-c3ccc(C)c(C)c3)c(=O)c-2c[nH]1` showed an INHIBITION of -5.34%. `O=C(Nc1ccccc1)N1CC(C(=O)N2CCCC2)C2(CCOCC2)C1` (stereo not drawn) was tested, and the INHIBITION was 51.72%. `Cc1nnc(CN2CCOC(c3ccc(Cl)c(Cl)c3)C2)o1` (stereo not drawn) showed an INHIBITION of 38.67%. In the case of `CC(C)c1noc(C(C)N2CCN(Cc3ccsc3)CC2)n1` (stereo not drawn), the INHIBITION is reported as 60.31%. `Cc1oc(NC(=O)C(C)N2CCN(C(=O)C3CC3)CC2)c(C#N)c1C` (stereo not drawn) showed an INHIBITION of 30.59%. Molecule `Cc1ncccc1C(=O)Nc1cccc(C[S+](C)[O-])c1C` (stereo not drawn) has an INHIBITION of 31.58%. For `CN(C)c1cc(C2CCCN(S(=O)(=O)C3CCCC3)C2)ccn1` (stereo not drawn), the INHIBITION was 29.89%. Molecule `CNc1cc2c(nn1)CCN(C(=O)c1ccc3c(c1)OCO3)C2` has an INHIBITION of 50.18%. For `CN1CCN(C(=O)c2n[nH]c3c2CN(C2CCOCC2)CC3)CC1`, the INHIBITION was 36.44%. `CC(CN(C)C)Nc1nc(O)cc(Cc2ccccc2F)n1` (stereo not drawn) was tested, and the INHIBITION was 21%. `Cc1cnn(CCNCc2c(C)nn(C)c2Cl)c1` showed an INHIBITION of 56.15%. `O=C(NC1CCC1)C1CCC2(CN(C(=O)c3ccco3)C2)O1` (stereo not drawn) gave an INHIBITION of -160.99%. In the case of `CN(CCCNC(=O)c1ccccc1F)CC(F)(F)F`, the INHIBITION is reported as 66.74%. With `COc1ccc(OC)c(C2c3c(n[nH]c3C)N=C3COC(=O)C32)c1` (stereo not drawn) the INHIBITION was 26.14%. With `CCS(=O)(=O)N(C)C1CCN(C(=O)c2cc(C)cc(C)c2)CC1` the INHIBITION was -37.02%. `CC(=O)N1CCC(Cc2ccc(-c3ccnn3C)nc2)CC1` showed an INHIBITION of 35.19%. `CN1C[C@H](O)C[C@H]1c1nc(-c2ccc3c(c2)OCO3)no1` gave an INHIBITION of 45.22%. For `Cc1c(C(C)NC2CCN(C(C)C)CC2)cnn1-c1ccc(F)cc1F` (stereo not drawn), the INHIBITION was 14.82%. `Cc1cc(NCCC(=O)NC(C)C)nc(-c2ccncc2)n1` was tested, and the INHIBITION was -1.96%. With `O=C(NCCCNc1ccccn1)NCC1CCS(=O)(=O)C1` (stereo not drawn) the INHIBITION was 41.93%. Work on `Cc1cnn(CCNCc2ccc(OCc3ccncc3)cc2)c1` yielded an INHIBITION of 40.88%. For `CS(=O)(=O)CCCN(CCc1cccc(F)c1)C1CC1`, the INHIBITION was 7.36%. Molecule `CN(CC(C)(CO)CO)C(=O)Nc1cc(F)cc(Cl)c1` has an INHIBITION of -4.57%. With `Cn1cc(-n2cc3nc(N4CCOCC4)[nH]cc-3c2=O)cn1` the INHIBITION was 13.95%. `O=C(Cc1cccc(F)c1)NCCNCc1cccc(O)c1` was tested, and the INHIBITION was 57.33%. Molecule `Cc1ccc(OCC(=O)N2CCOCC(O)(CN3CCCC3)C2)cc1C` (stereo not drawn) has an INHIBITION of 5.47%. For `Cn1nc(Cn2cccc2)c2c1CN(Cc1ccoc1)C2`, the INHIBITION was 50.32%. With `Cc1cccc(N2CCN(CCC(=O)NCc3cnc(C)cn3)CC2)c1` the INHIBITION was -39.01%. For `CC(C)OCc1ncn2c1CN(CC1CC1)CCC2`, the INHIBITION was -13.31%. With `COc1c(CNC(C)c2sc(C)nc2C)c(C(C)C)nn1C` (stereo not drawn) the INHIBITION was 59.99%. `Cc1ccc(-c2cnc(CCC(=O)NCCN3CCOCC3)o2)cc1C` gave an INHIBITION of 59.03%. Work on `Cc1cc(C)n(C2CCCN(C(=O)c3ccn(C)c(=O)c3)C2)n1` (stereo not drawn) yielded an INHIBITION of -42.24%. Molecule `O=S(=O)(NCC1(c2cccs2)CCOCC1)c1cccnc1` has an INHIBITION of -0.59%. `Cc1ccc(S(=O)(=O)N(C)CC(C)O)c(F)c1` (stereo not drawn) showed an INHIBITION of 56.69%. Molecule `CN(Cc1ccco1)[C@@H]1CN(Cc2ccc(F)cc2)C[C@@H]2CCCO[C@@H]21` has an INHIBITION of 29.73%. With `CCC[C@@H]1CN(Cc2ccc(C(F)(F)F)nc2)C[C@H]1C(=O)O` the INHIBITION was 21.97%. `CS(=O)(=O)N1CC2(CCN(C3COC3)C2)Cc2ccccc21` (stereo not drawn) showed an INHIBITION of 26.56%. With `COc1ccc(OC)c(C2CCN(C(=O)C3CCOCC3)C2)c1` (stereo not drawn) the INHIBITION was 48.21%. `Cc1cc(N)cc(C2CN(Cc3cc[nH]n3)CCO2)n1` (stereo not drawn) was tested, and the INHIBITION was 26.14%. Molecule `CC(=O)N1CCC(c2nc3ccc(-c4ccnn4C)cn3n2)CC1` has an INHIBITION of 25.31%. `CN1CCCC2(CCN(S(=O)(=O)c3c(Cl)nc4sccn34)C2)C1=O` (stereo not drawn) was tested, and the INHIBITION was 66.11%. Work on `CCO[C@@H]1CO[C@@]2(CCCN(S(=O)(=O)c3ccccc3)C2)C1` yielded an INHIBITION of 32.66%.
